Laboratory results: PubChem BioAssay AID1159580 (chemical genetic matrix, 2015)
Several values for one entry are separate records, joined by “and”; a condition that tells them apart may be missing. Identical values can stand only once. The whole screen tested about 5,500 compounds, of which about 2,000 (36%) were called active. Inconclusive results (about 18%) are left out. Rule as the data show it: active = normalized growth mostly below about 0.91 (no sharp cut-off); inconclusive = no clear call, values can overlap the other calls; inactive = mostly above about 0.92. Some of the results follow.

Experiment: chemical genetic growth profiling, strain panel (AID 1159580);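 also: tested at 20 µM; growth read once vehicle control cultures reached saturation at 30 °C; 1 = growth at the plate median or of vehicle wells; lower values mean less growth of the strain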
Conditions: S. cerevisiae deletion strains, growth OD

Measured: normalized growth

Cc1nc2ccccn2c(=O)c1CCN1CCC(C(=O)c2ccc(F)cc2)CC1
inactive: locus YAL013W, strain DEP1, stronger effect = lower value 1.02 and 1.01 | locus YAL021C, strain ccr4, stronger effect = lower value 1 | locus YAL026C, strain drs2, stronger effect = lower value 1 | locus YAL030W, strain snc1, stronger effect = lower value 0.999 | locus YAL040C, strain CLN3, stronger effect = lower value 0.993 | locus YBL061C, strain skt5, stronger effect = lower value 0.983 | locus YBR009C, strain hhf1, stronger effect = lower value 0.987 | locus YBR021W, strain FUR4, stronger effect = lower value 0.981 | locus YBR023C, strain chs3, stronger effect = lower value 0.986 | locus YBR171W, strain sec66, stronger effect = lower value 0.981 | locus YBR229C, strain ROT2, stronger effect = lower value 1.02 | locus YBR231C, strain swc5, stronger effect = lower value 0.984 | locus YBR279W, strain paf1, stronger effect = lower value 0.977 | locus YCL011C, strain gbp2, stronger effect = lower value 0.997 | locus YCL016C, strain dcc1, stronger effect = lower value 0.989 | locus YCL029C, strain bik1, stronger effect = lower value 0.999 | locus YCL061C, strain MRC1 (second series), stronger effect = lower value 1.01 | locus YCL061C, strain MRC1, stronger effect = lower value 1.02 | locus YCL069W, strain vba3, stronger effect = lower value 1 | locus YCR088W, strain abp1, stronger effect = lower value 0.982 | locus YDL005C, strain med2, stronger effect = lower value 0.973 | locus YDL035C, strain GPR1, stronger effect = lower value 1.02 | locus YDL040C, strain nat1, stronger effect = lower value 1 | locus YDL074C, strain BRE1, stronger effect = lower value 1.07 | locus YDL101C, strain DUN1, stronger effect = lower value 1.04 | locus YDL134C, strain PPH21, stronger effect = lower value 1.02 | locus YDL185W, strain tfp1, stronger effect = lower value 0.992 | locus YDL192W, strain arf1, stronger effect = lower value 0.997 | locus YDR001C, strain nth1, stronger effect = lower value 0.986 | locus YDR069C, strain doa4, stronger effect = lower value 0.972 | locus YDR101C, strain arx1, stronger effect = lower value 0.979 | locus YDR137W, strain rgp1, stronger effect = lower value 0.976 | locus YDR150W, strain NUM1, stronger effect = lower value 1.03 and 1 | locus YDR159W, strain sac3, stronger effect = lower value 0.977 | locus YDR162C, strain NBP2, stronger effect = lower value 1.05 | locus YDR195W, strain ref2 0.996 | locus YDR297W, strain sur2, stronger effect = lower value 0.98 | locus YDR318W, strain mcm21, stronger effect = lower value 0.983 | locus YDR334W, strain swr1, stronger effect = lower value 0.982 | locus YDR335W, strain msn5, stronger effect = lower value 0.984 | locus YDR363W, strain ESC2, stronger effect = lower value 1.01 | locus YDR388W, stronger effect = lower value 0.995 | locus YDR392W, strain spt3, stronger effect = lower value 0.988 | locus YDR502C, strain sam2, stronger effect = lower value 1.01 | locus YEL003W, strain gim4, stronger effect = lower value 0.997 | locus YEL037C, strain rad23, stronger effect = lower value 0.984 | locus YEL061C, strain CIN8 (second series), stronger effect = lower value 0.994 | locus YEL061C, strain CIN8, stronger effect = lower value 1.01 | locus YER002W, strain NOP16, stronger effect = lower value 0.983 | locus YER015W, strain faa2, stronger effect = lower value 0.997 | locus YER016W, strain bim1, stronger effect = lower value 0.985 | locus YER110C, stronger effect = lower value 0.991 | locus YER111C, strain swi4, stronger effect = lower value 0.973 | locus YER155C, strain BEM2 (second series), stronger effect = lower value 1 | locus YER155C, strain BEM2, stronger effect = lower value 1.02 | locus YER167W, strain BCK2, stronger effect = lower value 1.01 | locus YFR010W, strain ubp6, stronger effect = lower value 0.989 | locus YGL078C, strain dbp3, stronger effect = lower value 0.999 | locus YGL086W, strain mad1, stronger effect = lower value 0.996 | locus YGL167C, strain pmr1, stronger effect = lower value 0.983 | locus YGL173C, strain kem1, stronger effect = lower value 0.992 | locus YGL227W, strain vid30, stronger effect = lower value 1 | locus YGL240W, strain doc1, stronger effect = lower value 1.01 | locus YGL248W, strain PDE1, stronger effect = lower value 1.02 | locus YGL253W, strain hxk2, stronger effect = lower value 0.996 | locus YGR078C, strain PAC10, stronger effect = lower value 1.04 and 1.02 | locus YGR135W, strain pre9, stronger effect = lower value 1 | locus YGR229C, strain SMI1, stronger effect = lower value 1.04 | locus YGR252W, strain gcn5, stronger effect = lower value 0.945 | locus YHR013C, strain ard1, stronger effect = lower value 0.97 | locus YHR027C, strain rpn1, stronger effect = lower value 0.985 | locus YHR030C, strain SLT2, stronger effect = lower value 1.02 | locus YHR079C, strain IRE1 (second series), stronger effect = lower value 0.985 | locus YHR079C, strain IRE1, stronger effect = lower value 1.05 | locus YHR094C, strain hxt1, stronger effect = lower value 0.998 | locus YHR129C, strain ARP1, stronger effect = lower value 1.02 | locus YHR142W, strain chs7, stronger effect = lower value 0.968 | locus YHR200W, strain rpn10, stronger effect = lower value 0.998 | locus YIL066C, strain RNR3, stronger effect = lower value 1.03 | locus YIL073C, strain SPO22, stronger effect = lower value 0.973 | locus YIL125W, strain kgd1, stronger effect = lower value 1 | locus YIR030C, strain dcg1, stronger effect = lower value 1 | locus YJL092W, strain hpr5, stronger effect = lower value 0.987 | locus YJL095W, strain BCK1 (second series), stronger effect = lower value 0.986 | locus YJL095W, strain BCK1, stronger effect = lower value 1.04 and 1.01 | locus YJL115W, strain asf1, stronger effect = lower value 0.991 | locus YJL129C, strain trk1, stronger effect = lower value 0.987 | locus YJL134W, strain LCB3, stronger effect = lower value 1.02 | locus YJL154C, strain vps35, stronger effect = lower value 0.987 | locus YJL164C, strain tpk1, stronger effect = lower value 0.993 | locus YJL166W, strain qcr8, stronger effect = lower value 0.996 | locus YJL168C, strain set2, stronger effect = lower value 0.99 | locus YJL187C, strain SWE1 (second series), stronger effect = lower value 1.03 | locus YJR043C, strain POL32, stronger effect = lower value 1 | locus YJR066W, strain TOR1, stronger effect = lower value 0.993
